# Measured values from PubChem BioAssay (NCATS).
# Records with an inconclusive call do not appear. Entries that show only a call come without a potency. A number with no mark means an inactive call. Activity calls are given as the source filed them. Calls come from the whole dose curve; as a rule, active = well fitted curve in the direction sought with a large enough effect; inconclusive = small, poorly fitted or top-dose-only effect, or another doubt; inactive = no such curve, though single readings can be large; an effect the other way counts as inactive or inconclusive.
# Assays:
# MKL-1 = assay: qHTS assay to identify novel small-molecules to repurpose for Merkel cell carcinoma treatment (AID 1296009); settings: MCC and control cell lines, CellTiter-Glo viability, 72 h; series mostly up to 46 µM; note: nearly all actives have a fitted effect of over 60% in size
# Procedure, shortened: (§1)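 Cell viability, measured as CellTiter-Glo luminescence, was normalized between DMSO and no-cell wells. The cells had been exposed to 8- or 11-point compound dilutions for 72 hr at 37 degree celsius.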
# MKL-2 = assay: as above; settings: MCC and control cell lines, CellTiter-Glo viability, 72 h; series mostly up to 46 µM
# Procedure, shortened: as §1
# UISO = assay: as above; settings: MCC and control cell lines, CellTiter-Glo viability, 72 h; series mostly up to 46 µM
# Procedure, shortened: as §1
# WaGa = assay: as above; settings: MCC and control cell lines, CellTiter-Glo viability, 72 h; series mostly up to 46 µM
# Procedure, shortened: as §1
# CAOV3 = assay: Primary qHTS to identify gynecologic anti-cancer compounds using libraries of approved drugs and bioactive compounds (AID 1345084); settings: Gynecologic cancer cell panel viability, ATPlite luminescence, 48 h; series mostly up to 57.5 µM; note: nearly all actives have a fitted effect of over 55% in size
# Procedure, shortened: (§2)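 ATP-based viability (ATPlite), 1,000 cells/well, 16 h pre-incubation, 48 h compound at 37 C, 5% CO2, 15 min RT before read.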
# Es-2 = assay: as above; settings: Gynecologic cancer cell panel viability, ATPlite luminescence, 48 h; series mostly up to 57.5 µM
# Procedure, shortened: as §2
# HeLa = assay: as above; settings: Gynecologic cancer cell panel viability, ATPlite luminescence, 48 h; series mostly up to 57.5 µM
# Procedure, shortened: as §2
# Tov-21-G = assay: as above; settings: Gynecologic cancer cell panel viability, ATPlite luminescence, 48 h; series mostly up to 57.5 µM
# Procedure, shortened: as §2
# [1] = Drug repurposing screens with cells derived from glioblastoma tumor samples (AID 1345199); settings: GBM patient neurospheres viability, ATP luminescence, 48 h; note: nearly all actives have a fitted effect of over 40% in size
# Procedure, shortened: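 Primary testing used CD133+ neurospheres from four GBM patients, seven concentrations, 48 h exposure and ATP-based viability; confirmation added three slower-growing patient lines.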
# PA-1 = assay: Primary qHTS to identify gynecologic anti-cancer compounds using libraries of approved drugs and bioactive compounds (AID 1345084); settings: Gynecologic cancer cell panel viability, ATPlite luminescence, 48 h; series mostly up to 57.5 µM; note: nearly all actives have a fitted effect of over 55% in size
# Procedure, shortened: as §2
# SKOV3 = assay: as above; settings: Gynecologic cancer cell panel viability, ATPlite luminescence, 48 h; series mostly up to 57.5 µM
# Procedure, shortened: as §2
# Tov112D = assay: as above; settings: Gynecologic cancer cell panel viability, ATPlite luminescence, 48 h; series mostly up to 57.5 µM
# Procedure, shortened: as §2
# JEG-3 = assay: as above; settings: Gynecologic cancer cell panel viability, ATPlite luminescence, 48 h; series mostly up to 57.5 µM
# Procedure, shortened: as §2
# MCC-26 = assay: qHTS assay to identify novel small-molecules to repurpose for Merkel cell carcinoma treatment (AID 1296009); settings: MCC and control cell lines, CellTiter-Glo viability, 72 h; series mostly up to 46 µM; note: nearly all actives have a fitted effect of over 60% in size
# Procedure, shortened: as §1
# C33A = assay: Primary qHTS to identify gynecologic anti-cancer compounds using libraries of approved drugs and bioactive compounds (AID 1345084); settings: Gynecologic cancer cell panel viability, ATPlite luminescence, 48 h; series mostly up to 57.5 µM; note: nearly all actives have a fitted effect of over 55% in size
# Procedure, shortened: as §2
# CASKI = assay: as above; settings: Gynecologic cancer cell panel viability, ATPlite luminescence, 48 h; series mostly up to 57.5 µM
# Procedure, shortened: as §2
# Hek293T = assay: as above; settings: Gynecologic cancer cell panel viability, ATPlite luminescence, 48 h, control line for the selectivity index; series mostly up to 57.5 µM
# Procedure, shortened: as §2
# OV90 = assay: as above; settings: Gynecologic cancer cell panel viability, ATPlite luminescence, 48 h; series mostly up to 57.5 µM
# Procedure, shortened: as §2
# MCC-13 = assay: qHTS assay to identify novel small-molecules to repurpose for Merkel cell carcinoma treatment (AID 1296009); settings: MCC and control cell lines, CellTiter-Glo viability, 72 h; series mostly up to 46 µM; note: nearly all actives have a fitted effect of over 60% in size
# Procedure, shortened: as §1
# [2] = at 45.9 µM (top of the series), tumour line B
# [3] = at 45.9 µM (top of the series), tumour line D
# [4] = at 46 µM (top of the series), tumour line A
# [5] = at 46.1 µM (top of the series), tumour line C
# [6] = at 20 µM (top of the series), tumour line C
# Potency is the fitted concentration of half-maximal effect.
compound,measurement,setting,value
CCOc1ccc2nc3cc(N)ccc3c(N)c2c1,Potency,MKL-1,5.96 µM (active)
same,Potency,MKL-2,2.99 µM (active)
same,Potency,UISO,8.41 µM (active)
same,Potency,WaGa,2.11 µM (active)
same,Potency,CAOV3,12.6 µM (active)
same,Potency,Es-2,inactive
same,Potency,HeLa,inactive
same,Potency,Tov-21-G,inactive
same,"activity, negative = cell killing",[1]; [2],-17.9%
same,"activity, negative = cell killing",[1]; [3],-30.3%
same,"activity, negative = cell killing",[1]; [4],-14.8%
same,"activity, negative = cell killing",[1]; [5],1.93%
CCCCCCCCCCCCCCCC[N+](C)(C)CCN(Cc1ccc(OC)cc1)c1ncccn1,Potency,MKL-1,5.96 µM (active)
same,Potency,MKL-2,2.37 µM (active)
same,Potency,UISO,10.6 µM (active)
same,Potency,WaGa,16.8 µM (active)
same,Potency,CAOV3,17.8 µM (active)
same,Potency,PA-1,15.8 µM (active)
same,Potency,SKOV3,20 µM (active)
same,Potency,Tov112D,20 µM (active)
same,"activity, negative = cell killing",[1]; [6],-23.1%
same,Potency,[1]; tumour line A,8.91 µM (active)
same,Potency,[1]; tumour line B,14.1 µM (active)
COc1c(C)c2c(c(O)c1C/C=C(\C)CCC(=O)O)C(=O)OC2,Potency,WaGa,0.531 µM (active)
same,Potency,CAOV3,inactive
same,Potency,Es-2,2.82 µM (active)
same,Potency,JEG-3,inactive
same,Potency,PA-1,0.282 µM (active)
same,Potency,Tov-21-G,1 µM (active)
same,"activity, negative = cell killing",[1]; [6],-18.6%
CC(=O)N/N=C/c1ccc([N+](=O)[O-])o1,Potency,MCC-26,inactive
same,Potency,MKL-2,6.68 µM (active)
same,Potency,WaGa,23.7 µM (active)
same,Potency,C33A,inactive
same,Potency,CAOV3,inactive
same,Potency,CASKI,inactive
same,Potency,Es-2,inactive
same,Potency,HeLa,inactive
same,Potency,Hek293T,inactive
same,Potency,JEG-3,inactive
same,Potency,OV90,inactive
same,Potency,PA-1,inactive
same,Potency,SKOV3,inactive
same,Potency,Tov-21-G,inactive
same,Potency,Tov112D,inactive
O=c1c(-c2ccccc2)c1-c1ccccc1,Potency,MCC-26,inactive
same,Potency,MKL-1,26.6 µM (active)
same,Potency,MKL-2,13.3 µM (active)
same,Potency,UISO,26.6 µM (active)
same,Potency,WaGa,18.8 µM (active)
same,Potency,HeLa,inactive
same,Potency,JEG-3,inactive
same,Potency,Tov-21-G,inactive
Nc1ccc(C(=O)Nc2ccccc2N)cc1,Potency,MKL-1,18.8 µM (active)
same,Potency,MKL-2,5.96 µM (active)
same,Potency,WaGa,2.66 µM (active)
same,Potency,C33A,inactive
same,Potency,CAOV3,inactive
same,Potency,CASKI,inactive
same,Potency,Hek293T,inactive
same,Potency,JEG-3,inactive
same,Potency,PA-1,11.2 µM (active)
same,Potency,SKOV3,inactive
same,Potency,Tov112D,inactive
CCCCCCCCCCCCCCCC[N+](C)(C)CC,Potency,MKL-1,0.119 µM (active)
same,Potency,MKL-2,0.0473 µM (active)
same,Potency,UISO,0.668 µM (active)
same,Potency,WaGa,0.119 µM (active)
same,Potency,CASKI,8.91 µM (active)
same,Potency,Es-2,28.2 µM (active)
same,Potency,HeLa,28.2 µM (active)
same,Potency,OV90,22.4 µM (active)
same,Potency,PA-1,10 µM (active)
same,Potency,SKOV3,2.51 µM (active)
same,Potency,Tov-21-G,10 µM (active)
same,Potency,Tov112D,28.2 µM (active)
CCN(CC)CCOc1ccc(C(O)(Cc2ccc(Cl)cc2)c2ccc(C)cc2)cc1 (stereo not given),Potency,MKL-2,7.5 µM (active)
same,Potency,WaGa,18.8 µM (active)
same,Potency,HeLa,inactive
same,Potency,JEG-3,inactive
same,Potency,OV90,17.8 µM (active)
CCCCc1nc(Cl)c(CO)n1Cc1ccc(-c2ccccc2-c2nn[nH]n2)cc1,Potency,C33A,inactive
same,Potency,CAOV3,inactive
same,Potency,CASKI,inactive
same,Potency,Es-2,inactive
same,Potency,HeLa,inactive
same,Potency,Hek293T,inactive
same,Potency,JEG-3,inactive
same,Potency,OV90,inactive
same,Potency,PA-1,inactive
same,Potency,SKOV3,inactive
same,Potency,Tov-21-G,inactive
same,Potency,Tov112D,inactive
same,"activity, negative = cell killing",[1]; [2],-2.59%
same,"activity, negative = cell killing",[1]; [3],-10.9%
same,"activity, negative = cell killing",[1]; [5],-14.8%
Nc1ccc(/C=C/c2ccc(N)cc2S(=O)(=O)O)c(S(=O)(=O)O)c1,"activity change, negative = cytotoxicity",C33A,-2.85% [at 0.462 µM]
same,"activity change, negative = cytotoxicity",CAOV3,-5.63% [at 0.462 µM]
same,"activity change, negative = cytotoxicity",CASKI,-23.3% [at 0.462 µM]
same,"activity change, negative = cytotoxicity",Es-2,1.34% [at 0.462 µM]
same,"activity change, negative = cytotoxicity",HeLa,9.69% [at 0.462 µM]
same,"activity change, negative = cytotoxicity",Hek293T,4.03% [at 0.462 µM]
same,"activity change, negative = cytotoxicity",JEG-3,-1.28% [at 0.462 µM]
same,"activity change, negative = cytotoxicity",OV90,2.33% [at 0.462 µM]
same,"activity change, negative = cytotoxicity",PA-1,4.94% [at 0.462 µM]
same,"activity change, negative = cytotoxicity",SKOV3,-10.7% [at 0.462 µM]
same,"activity change, negative = cytotoxicity",Tov-21-G,0.128% [at 0.462 µM]
same,"activity change, negative = cytotoxicity",Tov112D,3.4% [at 0.462 µM]
same,"activity, negative = cell killing",[1]; [2],-7.96%
same,"activity, negative = cell killing",[1]; [3],-14.3%
same,"activity, negative = cell killing",[1]; [4],-15.5%
same,"activity, negative = cell killing",[1]; [5],-2.52%
Cc1ccc(O)c2ncccc12,Potency,MKL-1,15 µM (active)
same,Potency,MKL-2,8.41 µM (active)
same,Potency,UISO,11.9 µM (active)
same,Potency,C33A,inactive
same,Potency,CASKI,inactive
same,Potency,Es-2,inactive
same,Potency,HeLa,inactive
same,Potency,Hek293T,inactive
same,Potency,JEG-3,inactive
same,Potency,OV90,inactive
same,Potency,PA-1,inactive
same,Potency,SKOV3,inactive
same,Potency,Tov-21-G,inactive
same,Potency,Tov112D,inactive
C/C=C/c1ccc(OC)cc1,Potency,C33A,inactive
same,Potency,CAOV3,inactive
same,Potency,CASKI,inactive
same,Potency,Es-2,inactive
same,Potency,HeLa,inactive
same,Potency,Hek293T,inactive
same,Potency,JEG-3,inactive
same,Potency,OV90,inactive
same,Potency,PA-1,inactive
same,Potency,SKOV3,inactive
same,Potency,Tov-21-G,inactive
same,Potency,Tov112D,inactive
same,"activity, negative = cell killing",[1]; [2],-1.8%
same,"activity, negative = cell killing",[1]; [3],3.04%
same,"activity, negative = cell killing",[1]; [4],-17.3%
same,"activity, negative = cell killing",[1]; [5],0.347%
CCN(CC)CCNC(=O)COc1ccc(Cl)cc1,Potency,C33A,inactive
same,Potency,CAOV3,inactive
same,Potency,CASKI,inactive
same,Potency,Es-2,inactive
same,Potency,HeLa,inactive
same,Potency,Hek293T,inactive
same,Potency,JEG-3,inactive
same,Potency,OV90,inactive
same,Potency,PA-1,inactive
same,Potency,SKOV3,inactive
same,Potency,Tov-21-G,inactive
same,Potency,Tov112D,inactive
same,"activity, negative = cell killing",[1]; [2],1.81%
same,"activity, negative = cell killing",[1]; [3],-18.1%
C=C1C(=C/C=C2\CCC[C@]3(C)[C@@H]([C@H](C)/C=C/[C@@H](O)C4CC4)CC[C@@H]23)C[C@@H](O)C[C@@H]1O,Potency,MCC-13,inactive
same,Potency,C33A,inactive
same,Potency,CAOV3,inactive
same,Potency,CASKI,inactive
same,Potency,Es-2,inactive
same,Potency,HeLa,inactive
same,Potency,Hek293T,inactive
same,Potency,JEG-3,inactive
same,Potency,OV90,inactive
same,Potency,PA-1,inactive
same,Potency,SKOV3,inactive
same,Potency,Tov-21-G,inactive
same,Potency,Tov112D,inactive
COc1cccc(OC)c1C(=O)N[C@@H]1C(=O)N2[C@@H]1SC(C)(C)[C@@H]2C(=O)O,Potency,C33A,inactive
same,Potency,CAOV3,inactive
same,Potency,CASKI,inactive
same,Potency,Es-2,inactive
same,Potency,HeLa,inactive
same,Potency,Hek293T,inactive
same,Potency,JEG-3,inactive
same,Potency,OV90,inactive
same,Potency,PA-1,inactive
same,Potency,SKOV3,inactive
same,Potency,Tov-21-G,inactive
same,Potency,Tov112D,inactive
same,"activity, negative = cell killing",[1]; [2],-0.637%
same,"activity, negative = cell killing",[1]; [3],-7.13%
same,"activity, negative = cell killing",[1]; [4],-15.4%
same,"activity, negative = cell killing",[1]; [5],14.7%
